Laboratory results published in PubChem BioAssay AID504660 (National Center for Advancing Translational Sciences (NCATS), 2011).
The whole screen tested about 360,000 compounds, of which about 3,700 (1%) were called active. This excerpt belongs to a sample that is enriched for actives. Values without a mark were called inactive. Rule as the data show it: active = activation above about 30%; inactive = the rest.

Each compound was assayed against D(1A) dopamine receptor (Homo sapiens) (UniProt P21728) (assay: Allosteric Agonists of the Human D1 Dopamine Receptor: qHTS). Settings: HEK293 T-REx D1 cells, calcium flux, agonist mode; at 2 µM; stronger effect = higher value.
Sequence of D(1A) dopamine receptor (Homo sapiens) (P21728 whole entry, looked up): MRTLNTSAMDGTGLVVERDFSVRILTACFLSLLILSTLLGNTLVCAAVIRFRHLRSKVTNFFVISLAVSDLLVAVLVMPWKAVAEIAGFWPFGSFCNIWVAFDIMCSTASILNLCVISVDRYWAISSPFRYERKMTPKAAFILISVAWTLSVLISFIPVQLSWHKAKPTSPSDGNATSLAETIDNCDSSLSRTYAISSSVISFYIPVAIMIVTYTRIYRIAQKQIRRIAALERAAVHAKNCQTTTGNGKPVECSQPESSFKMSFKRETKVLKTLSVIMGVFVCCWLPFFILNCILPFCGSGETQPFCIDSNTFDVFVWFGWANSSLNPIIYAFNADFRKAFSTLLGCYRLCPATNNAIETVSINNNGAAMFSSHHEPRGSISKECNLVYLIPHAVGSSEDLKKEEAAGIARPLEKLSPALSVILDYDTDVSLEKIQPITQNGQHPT
Outline: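 Tetracycline-induced HEK293 TREx D1 cells, force-coupled to calcium signalling, were dye-loaded with a no-wash calcium kit. Compound was pin-added after a 10 s baseline. Fluorescence was read kinetically at 1 cycle/s for 180 s, with calcium rises flagged as agonism.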
Also: 0% is about no effect.

Row | SMILES | activation
1 | Cc1cc(C)nc(NC(=O)Nc2ccccc2C(F)(F)F)n1 | 7.87%
2 | CCn1c(=O)cc(OCC(=O)Nc2cc(Cl)c(OC)cc2OC)c2ccccc21 | 0.964%
3 | O=C(c1ccc(F)cc1)n1c(=S)nc2ccccn21 | 2.37%
4 | Cn1nnc(NC(=S)NC(=O)c2ccccc2)n1 | 4.22%
5 | CC(NC(=O)COC(=O)c1ccc(Cl)cc1O)c1ccc(F)cc1 (stereo unspecified) | 40% (active)
6 | CC1=C(c2ccc(Cl)cc2)S(=O)(=O)N=C1N1CCN(c2cc(C)ccc2C)CC1 | 7.7%
7 | CCOc1ccc2nc(N3CCCC(C(=O)Nc4cc(C)ccc4C)C3)sc2c1 (stereo unspecified) | -0.891%
8 | N#C/C=C(/c1ccc(F)cc1)N1CCOCC1 | 5.96%
9 | COc1ccc(-c2nc(CN3CCC(C(=O)NCc4ccccc4)CC3)c(C)o2)cc1OC | -1.51%
10 | CCOc1ccc(NC(=O)c2c(NC(=O)Cc3ccccc3)sc3c2CCC(C)C3)cc1 (stereo unspecified) | -0.648%
11 | Cc1ccc2nc(COc3cccc(NC(=O)Nc4ccc(C)c(Cl)c4)c3)cc(=O)n2c1 | -0.44%
12 | Cc1ccc(NC(=O)CCCNC(=O)c2ccc(Cl)cc2)cc1S(=O)(=O)N1CCOCC1 | 0.321%
13 | C/C(=N\NC(=O)CNC(=O)C(c1ccccc1)c1ccccc1)c1ccc(C)cc1 | 0.588%
14 | N=c1c2c(-c3ccccc3)c(-c3ccccc3)n(Cc3ccccc3)c2ncn1CCCO | 112% (active)
15 | O=C(CCc1ccccc1)Nc1ncc([N+](=O)[O-])s1 | 30.3% (active)
16 | O=C(CCc1cn(Cc2ccc(F)cc2)c2ccccc12)NC1CCCCC1 | 4.91%
17 | COc1ccc(NC(=O)CN2CCCN(Cc3ccccc3)S2(=O)=O)cc1 | -2.31%
18 | CC(C)(C)c1ccc(S(=O)(=O)N2CCN(C(=O)c3cc(-c4ccc(Br)cc4)n[nH]3)CC2)cc1 | 2.7%
19 | CC(=O)OC1=C(C(C)=O)N(Cc2ccccc2)S(=O)(=O)c2ccccc21 | -0.292%

Row | SMILES | activation
20 | O=C1C(F)N([S+](=O)([O-])c2ccc3c(c2)OCCO3)CCN1[S+](=O)([O-])c1c(F)cccc1F (stereo unspecified) | -0.431%
21 | CCN(Cc1ccccc1)C(=O)c1cn(-c2cccc(OC)c2)c(=O)c2ccccc12 | 0.204%
22 | CCCCCN(C(=O)NC(=O)Nc1ccccc1C)S(C)(=O)=O | 4.03%
23 | COc1cccc(C(=O)NCC(=O)OCc2cc(=O)n3ccsc3n2)c1 | -0.454%
24 | O=C(Nc1nnc(S(=O)(=O)N2CCCc3ccccc32)s1)c1cccc(F)c1 | 0.00305%
25 | CCCCN(CC)C(=O)c1ccc2c(c1)OCO2 | 4.54%
26 | COc1cc(C(=O)NCc2ccncc2)cc(Br)c1OCc1ccccc1 | 62.9% (active)
27 | Cc1ccc(NC(=O)C(C)c2cccc(C(=O)c3ccccc3)c2)cc1 (stereo unspecified) | 18.8%
28 | Cc1cccc(N2CCN(C(=O)CCSCc3ccccc3F)CC2)c1C | 1.3%
29 | Cc1cc(C(=O)NNC(=S)Nc2ccccc2C)cs1 | 2.41%
30 | Cc1ccc(C)c(N2C(=O)N(Cc3c(F)cccc3Cl)c3ccccc3S2(=O)=O)c1 | 5.6%
31 | CCOc1ccc2nc(N3CCCN(C(=O)Nc4ccccc4C)CC3)c(C#N)cc2c1 | 32.7% (active)
32 | Cc1ccc(-c2nc3cccc(C)n3c2Nc2ccc3c(c2)OCCO3)cc1 | -0.166%
33 | CCOC(=O)c1cc(NC(=O)SCC(=O)O)c(C)nc1C | 1.84%
34 | Cc1ccc2c(=O)oc(N(C)C)nc2c1 | 1.52%
35 | CCOC(=O)CN1C(C(=O)c2ccccc2)=C(OC(=O)C(C)(C)C)c2ccccc2S1(=O)=O | 2.02%
36 | COc1ccc(C(=O)NC(=S)NNC(=O)c2c(-c3ccccc3)noc2C)cc1 | 86.2% (active)
37 | Cc1ccc2ccc3c(c2n1)NS(=O)(=O)c1ccccc1-3 | -0.466%
38 | Cc1cc(C)c2nc3nc(C)cc(C)c3c(N)c2c1 | 31% (active)

Row | SMILES | activation
39 | CCc1ccccc1NC(=O)c1ccc(F)c(S(=O)(=O)NC2CCCCCC2)c1 | -1.43%
40 | Cc1ccc(Cn2ncc3c4sc(C)cc4n(C)c3c2=O)c(C)c1 | 3.45%
41 | CCOC(=O)CNC(=O)c1cc2c(=O)n3cccc(C)c3nc2s1 | -0.0788%
42 | Oc1ccccc1-c1nc(/C=C/c2ccc(F)cc2)no1 | 5.78%
43 | CC1=C(c2ccc(C)cc2)S(=O)(=O)NC1=NCCCN1CCN(c2cc(C)ccc2C)CC1 | 6.19%
44 | COc1ccccc1CNS(=O)(=O)c1ccc2c(c1)NC(=O)CS2 | 4.9%
45 | Cc1oc(-c2ccccc2)nc1Cn1c(SCc2cccc(C(F)(F)F)c2)nc2cccnc21 | 3.89%
46 | CCc1ccc(S(=O)(=O)Nc2cc3c(C(=O)OCc4ccccc4)c(C)oc3c3ccccc23)cc1 | 5.87%
47 | COC(=O)c1ccc(Sc2ccc(F)cc2)c(N)c1 | 2.52%
48 | CC(=O)c1cc(NC(=O)c2ccccc2)c(=O)oc1/C=C/N(C)C | 30.3% (active)
49 | CSc1ncc(Cl)c(C(=O)Nc2ccc(S(=O)(=O)N3CCCC(C)C3)cc2)n1 (stereo unspecified) | 3.25%
50 | COc1ccc(OCC(O)CNCCNc2nccc(C(F)(F)F)n2)cc1 (stereo unspecified) | 1.81%
51 | O=C(Nc1ccc(O)c(-c2nc3ccccc3o2)c1)c1ccc(-c2cccc(Cl)c2)o1 | 0.486%
52 | CCOC(=O)CC1COCCN1C(=O)c1cc(COc2ccc(F)c(F)c2)on1 (stereo unspecified) | 43.4% (active)
53 | Cc1cc(C)c(-c2n[nH]c3c2C(c2ccccc2F)N(CCO)C3=O)c(O)c1 (stereo unspecified) | -0.0969%
54 | CCn1c2ccccc2c2nnc(N3CCN(c4cc(C)ccc4C)CC3)nc21 | -0.584%
55 | Cc1cccc(-n2c(C)cc(/C=N\NC(=O)c3cccs3)c2C)c1 | 36.3% (active)
56 | O=C(/C=C/c1ccc(N2CCOCC2)cc1)c1ccccc1 | 108% (active)
